Values joined by “and” are separate entries in the source; they are usually repeats but may differ in a detail not shown here. Equal values may be shown once. The panel holds about 83,000 compounds, 20% with a hit somewhere; the sample as a whole holds those more often.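 Negative percent growth values reflect cell death: -40 means 40% of the cells present at the start died, and -100 means all died.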 Active and inactive are the calls of the source. Rule for the calls: active = growth percent below 10; inactive = the rest.

Data on seven compounds can be found in PubChem BioAssay (NCI).

Some test systems named below: NCI-H23 lung; NCI-H226 lung; NCI-H322M lung; HOP-62 NSCLC; NCI-H460 lung; HOP-92 NSCLC; NCI-H522 lung; A549/ATCC NSCLC; 786-0 renal; COLO 205 colon; DU-145 prostate; K-562 leukemia; MALME-3M melanoma; MDA-MB-231 breast; RXF 393 renal; SF-268 CNS; SF-295 CNS; SF-539 CNS; UACC-257 melanoma; M14 melanoma.
Experiment in all cases: NCI-60 one-dose screen, 48 h (100 = growth as untreated, 0 = no growth, -100 = all killed)
Holding throughout (details): 10 µM unless noted

In the case of `COc1ccc(-c2c[nH]c(C(=O)O)c2-c2cc(OC)c(OC)c(OC)c2)cc1`, the growth with NCI-H23 lung is 48.5% (inactive); in the experiment on NCI-H226 lung it was 88.9% (inactive); with NCI-H322M lung, 47.9% (inactive); with HOP-62 NSCLC it was 37.3% (inactive); in the experiment with NCI-H460 lung it was 14.4% (inactive); in the experiment on HOP-92 NSCLC, 32.2% (inactive). Moreover, the growth was 28.1% (inactive) in the experiment with NCI-H522 lung; 49.4% (inactive) with A549/ATCC NSCLC; 31.3% (inactive) with 786-0 renal; 14.7% (inactive) in the experiment on COLO 205 colon; 49% (inactive) in the experiment on DU-145 prostate; 11.7% (inactive) with K-562 leukemia. Also, the growth in the experiment with MALME-3M melanoma is 33.7% (inactive); with MDA-MB-231 breast, 57.7% (inactive); with RXF 393 renal, -3.91% (active); in the experiment on SF-268 CNS it was 64.9% (inactive); with SF-295 CNS, 23.6% (inactive); in the experiment with SF-539 CNS, 2.29% (active). Also, the values for the growth in the experiment on UACC-257 melanoma and in the experiment with M14 melanoma were 78.8% (inactive) and 45.7% (inactive), respectively.
As to `CC1(C)C(N)=Nc2cc(OCCCN3Cc4ccc(OCCc5cn(CC(=O)N6CCC(CCN7CCCC7)CC6)nn5)cc4C3)c(OCC3CC3)cc21`, the growth with NCI-H23 lung is 98.2% (inactive); in the experiment on NCI-H226 lung, 108% (inactive); with NCI-H322M lung it was 102% (inactive); in the experiment with HOP-62 NSCLC, 95.4% (inactive); with NCI-H460 lung it was 105% (inactive); with HOP-92 NSCLC, 81.3% (inactive). For the same compound, the growth with NCI-H522 lung was 101% (inactive); in the experiment on A549/ATCC NSCLC, 100% (inactive); with 786-0 renal, 99.6% (inactive); in the experiment with COLO 205 colon it was 108% (inactive); in the experiment on DU-145 prostate it was 111% (inactive); with K-562 leukemia, 88% (inactive). Moreover, the growth in the experiment with MALME-3M melanoma was 106% (inactive); in the experiment on MDA-MB-231 breast it was 112% (inactive); in the experiment with RXF 393 renal, 113% (inactive); with SF-268 CNS, 86% (inactive); with SF-295 CNS it was 100% (inactive); in the experiment on SF-539 CNS it was 97% (inactive). Also, the growth was 112% (inactive) in the experiment with UACC-257 melanoma and 108% (inactive) with M14 melanoma.
Regarding `O=C(NCCCN1CCCCC1)c1ccc(-c2nc3ccc4[nH]ncc4c3c3c2CCCC3)cc1`, the growth is 49.3% (inactive) in the experiment on NCI-H23 lung; 63.8% (inactive) with NCI-H226 lung; 51.7% (inactive) in the experiment with NCI-H322M lung; 47.6% (inactive) with HOP-62 NSCLC; 24.9% (inactive) with NCI-H460 lung; 46.2% (inactive) in the experiment with HOP-92 NSCLC. Besides, the growth with NCI-H522 lung was 42.8% (inactive); with A549/ATCC NSCLC, 26.6% (inactive); in the experiment with 786-0 renal, 44.3% (inactive); with COLO 205 colon, 60.9% (inactive); in the experiment with DU-145 prostate it was 51.3% (inactive); in the experiment on K-562 leukemia, 16.7% (inactive). In addition, the growth in the experiment on MALME-3M melanoma was 70.8% (inactive); in the experiment with MDA-MB-231 breast, 54.9% (inactive); with RXF 393 renal, 28.5% (inactive); in the experiment with SF-268 CNS it was 54.2% (inactive); with SF-295 CNS, 55.3% (inactive); in the experiment on SF-539 CNS it was 43.8% (inactive). Further, the results for the growth in the experiment with UACC-257 melanoma and in the experiment with M14 melanoma were 97.2% (inactive) and 57.3% (inactive), respectively.
In the case of `Cc1c(CC(=O)OCCO)cc(-c2ccc(Cl)cc2)n1-c1ccccc1`, the growth was 82.3% (inactive) in the experiment on NCI-H23 lung; 93.9% (inactive) with NCI-H226 lung; 106% (inactive) in the experiment with NCI-H322M lung; 95% (inactive) with HOP-62 NSCLC; 104% (inactive) in the experiment with NCI-H460 lung; 97.4% (inactive) in the experiment with HOP-92 NSCLC. Also, the growth in the experiment with NCI-H522 lung is 82.6% (inactive); with A549/ATCC NSCLC it was 94% (inactive); in the experiment on 786-0 renal, 102% (inactive); in the experiment on COLO 205 colon, 109% (inactive); in the experiment on DU-145 prostate, 102% (inactive); with K-562 leukemia, 70.5% (inactive). Moreover, the growth with MALME-3M melanoma was 103% (inactive); with MDA-MB-231 breast it was 95.4% (inactive); with RXF 393 renal it was 107% (inactive); with SF-268 CNS, 94.5% (inactive); in the experiment with SF-295 CNS it was 96.6% (inactive); with SF-539 CNS, 101% (inactive). For the same compound, the growth in the experiment with UACC-257 melanoma was 98.9% (inactive); in the experiment with M14 melanoma, 109% (inactive).
In the case of `CC(C)(C)c1cc(NC(=O)Nc2ccc(-c3cn4c(n3)sc3cc(OCCN5CCOCC5)ccc34)cc2)no1`, the growth in the experiment on NCI-H23 lung was 23.9% (inactive) and 42.6% (inactive); in the experiment with NCI-H226 lung it was 17.8% (inactive); with NCI-H322M lung, 34.9% (inactive) and 54.5% (inactive); with HOP-62 NSCLC, 35.7% (inactive) and -26.2% (active); in the experiment with NCI-H460 lung, -10.7% (active) and 10.4% (inactive); in the experiment on HOP-92 NSCLC it was -2.21% (active) and -1.85% (active). The growth with NCI-H522 lung was -3.14% (active) and 10.6% (inactive); in the experiment with A549/ATCC NSCLC, 28.3% (inactive) and 17.3% (inactive); in the experiment on 786-0 renal it was -9.92% (active) and 7.85% (active); in the experiment on COLO 205 colon, 10.7% (inactive) and -43.9% (active); with DU-145 prostate, 35.5% (inactive) and 45.5% (inactive); in the experiment on K-562 leukemia, 11.9% (inactive) and 33.9% (inactive). Moreover, the growth in the experiment on MALME-3M melanoma was 28.9% (inactive) and 20.2% (inactive); in the experiment on MDA-MB-231 breast, 43.3% (inactive) and 35.6% (inactive); with RXF 393 renal, -6.16% (active) and -13.6% (active); in the experiment on SF-268 CNS it was 37.2% (inactive) and 22.8% (inactive); with SF-295 CNS it was -58.7% (active) and 16.4% (inactive); in the experiment with SF-539 CNS, -83.3% (active) and 13.6% (inactive). The growth in the experiment with UACC-257 melanoma is 4.5% (active) and -6.8% (active); with M14 melanoma, 37.4% (inactive) and 24% (inactive).
Regarding `Cc1oc2c(Cc3ccc(NC(=O)c4ccc(Cl)cc4)cc3)ncnc2c1C(=O)NO`, the growth in the experiment with NCI-H23 lung was 97.2% (inactive); with NCI-H226 lung, 86.4% (inactive); in the experiment on NCI-H322M lung, 93.1% (inactive); in the experiment on HOP-62 NSCLC, 101% (inactive); with NCI-H460 lung it was 97.3% (inactive); in the experiment with HOP-92 NSCLC, 125% (inactive). Further, the growth in the experiment on NCI-H522 lung is 70.7% (inactive); in the experiment with A549/ATCC NSCLC, 88.5% (inactive); in the experiment with 786-0 renal, 95% (inactive); with COLO 205 colon, 107% (inactive); in the experiment on DU-145 prostate, 105% (inactive); in the experiment with K-562 leukemia, 78.3% (inactive). In addition, the growth is 93.9% (inactive) in the experiment on MALME-3M melanoma; 108% (inactive) with MDA-MB-231 breast; 97.6% (inactive) in the experiment with RXF 393 renal; 97.6% (inactive) in the experiment on SF-268 CNS; 95.3% (inactive) with SF-295 CNS; 104% (inactive) in the experiment with SF-539 CNS. For the same compound, the growth in the experiment with UACC-257 melanoma is 84% (inactive); with M14 melanoma, 99.6% (inactive).
Turning to `O=C(Nc1ncc(Cc2cccc(C(F)(F)F)c2)s1)c1ccc(-n2cnnn2)cc1`, the growth in the experiment with NCI-H23 lung is 55% (inactive); with NCI-H226 lung it was 69.3% (inactive); in the experiment with NCI-H322M lung it was 86.1% (inactive); in the experiment with HOP-62 NSCLC, 104% (inactive); in the experiment with NCI-H460 lung it was 30.5% (inactive); with HOP-92 NSCLC it was 86.2% (inactive). The growth in the experiment with NCI-H522 lung was 54.5% (inactive); in the experiment with A549/ATCC NSCLC it was 34.4% (inactive); in the experiment with 786-0 renal, 66.1% (inactive); in the experiment with COLO 205 colon, 121% (inactive); with DU-145 prostate, 60.3% (inactive); in the experiment with K-562 leukemia, 21% (inactive). In addition, the growth in the experiment with MALME-3M melanoma is 62.6% (inactive); in the experiment on MDA-MB-231 breast it was 96.9% (inactive); in the experiment with RXF 393 renal it was 103% (inactive); in the experiment on SF-268 CNS, 55.4% (inactive); in the experiment with SF-295 CNS, 32.2% (inactive); in the experiment on SF-539 CNS, 47.9% (inactive). The results for the growth in the experiment on UACC-257 melanoma and with M14 melanoma were 46.8% (inactive) and 41.4% (inactive), respectively.
